The source of these data is PubChem BioAssay (Tox21).

This assay addresses Muscarinic acetylcholine receptor M1 (Homo sapiens) (UniProt P11229). In words: Cholinergic receptor muscarinic 1 (CHRM1) small molecule agonists, cell-based qHTS assay (AID 1963589). Further: nearly all actives have a fitted effect of over 35% in size. Particulars: CHRM1-CHO cells, agonist mode, calcium flux fluorescence; series mostly up to 76.8 µM. In a few lines:
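CHO cells stably expressing human CHRM1, seeded 18 h at 37 C/5% CO2, dye-loaded 1 h at 37 C, then given compound in agonist mode; intracellular calcium fluorescence read kinetically at 1 s intervals. Fifteen concentrations, three independent runs.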

Calls of active or inactive are those of the source. Entries that show only a call come without a potency. The call rests on the fitted dose curve.

Chain of Muscarinic acetylcholine receptor M1 (Homo sapiens) (P11229 whole entry, looked up): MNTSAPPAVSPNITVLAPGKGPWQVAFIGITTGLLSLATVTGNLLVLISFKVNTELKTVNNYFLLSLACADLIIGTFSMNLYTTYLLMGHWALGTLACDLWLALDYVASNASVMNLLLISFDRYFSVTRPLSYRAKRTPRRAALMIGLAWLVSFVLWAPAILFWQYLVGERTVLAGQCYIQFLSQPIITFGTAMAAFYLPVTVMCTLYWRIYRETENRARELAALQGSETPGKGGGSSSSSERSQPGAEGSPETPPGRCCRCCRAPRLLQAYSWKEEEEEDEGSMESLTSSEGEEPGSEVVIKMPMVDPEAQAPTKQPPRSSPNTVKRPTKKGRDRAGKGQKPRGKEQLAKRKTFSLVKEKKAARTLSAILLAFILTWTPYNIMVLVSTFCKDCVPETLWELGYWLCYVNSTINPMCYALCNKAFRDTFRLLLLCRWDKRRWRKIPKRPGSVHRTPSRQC

For the compound `CCCCCCCCCCCCO`, the Potency entry was “inactive”.
Turning to `CC1CCC2CC1C2(C)C` (centres undefined), the Potency entry was “inactive”.
With `CCCCCCCCCCCCS`, the Potency result was “inactive”.
Consider `O=C(O)Cc1cccc2ccccc12`, for which the Potency entry is “inactive”.
To `CCCCCCCCCC(=O)O` belongs “inactive”; to `CC(=O)OC[C@H]1O[C@@](COC(C)=O)(O[C@H]2O[C@H](COC(C)=O)[C@@H](OC(C)=O)[C@H](OC(C)=O)[C@H]2OC(C)=O)[C@@H](OC(C)=O)[C@@H]1OC(C)=O`, “inactive”; to `O=C(O)c1ccc(C(=O)O)cc1`, “inactive”.
As to `C/C=C1/CC2C=CC1C2` (centres undefined), the Potency result was “inactive”.
On to `CCc1cccc(O)c1`, for which the Potency result was “inactive”.
For `CC(=O)OCCC(C)C`, the Potency result is “inactive”.
As for `COc1ccc(C(Cl)=C(c2ccc(OC)cc2)c2ccc(OC)cc2)cc1`, the Potency entry is “inactive”.
As to `CN(C)C(=O)Nc1ccc(Cl)c(Cl)c1`, the Potency entry is “inactive”.
The same measure for `O=C(OCC1CCC2OC2C1)C1CCC2OC2C1` (centres undefined): “inactive”; for `CCCCCCCCC(=O)O`: “inactive”.
The same measure for `CCCCN(CCCC)CCCC`: “inactive”.
To `CC(C)OC(=O)COc1ccc(Cl)cc1Cl` belongs “inactive”; to `COC(=O)c1ccc(C)cc1`, “inactive”; to `Cc1cc(CC(=O)O)n(C)c1C(=O)c1ccc(Cl)cc1`, “inactive”.
In the case of `OCC(O)CS` (centres undefined), the Potency result was “inactive”.
Turning to `O=c1c(O)c(-c2ccc(O)cc2)oc2cc(O)cc(O)c12`, the Potency result is “inactive”.
Consider `COCC(C)N` (centres undefined), for which the Potency entry is “inactive”.
The same measure for `c1ccc2cc3c(ccc4ccccc43)cc2c1`: “inactive”; for `c1ccc(Nc2ccccc2)cc1`: “inactive”; for `CCC(=O)OC/C=C/c1ccccc1`: “inactive”.
Turning to `c1ccc2ccccc2c1`, the Potency entry is “inactive”.
Take `C=CCCCCCCCCCC`: the Potency result was “inactive”.
As to `CCCCCCCC(=O)OCC(O)CO` (centres undefined), the Potency entry is “inactive”.
To `c1ccc2cc(Nc3ccc(Nc4ccc5ccccc5c4)cc3)ccc2c1` belongs “inactive”.
Turning to `COc1ccc(C(=O)c2ccccc2O)c(O)c1`, the Potency entry was “inactive”.
Regarding `C=CCOC(=O)c1ccccc1C(=O)OCC=C`, the Potency entry was “inactive”.
For `C=C(C)C(=O)OCC(CC)(COC(=O)C(=C)C)COC(=O)C(=C)C`, the Potency entry is “inactive”.
For the compound `O=[N+]([O-])c1cc(C(F)(F)F)ccc1Cl`, the Potency entry is “inactive”.
With `CN(C)CCOC(=O)COc1ccc(Cl)cc1`, the Potency entry was “inactive”.
To `OC[C@H]1O[C@H](O[C@]2(CCl)O[C@H](CCl)[C@@H](O)[C@@H]2O)[C@H](O)[C@@H](O)[C@H]1Cl` belongs “inactive”; to `CCCC(O)C(CC)CO` (centres undefined), “inactive”.
Consider `Cc1ccc([N+](=O)[O-])cc1S(=O)(=O)O`, for which the Potency result is “inactive”.
To `CC(=O)c1nccs1` belongs “inactive”; to `O=C(Cl)c1c(Cl)c(Cl)c(C(=O)Cl)c(Cl)c1Cl`, “inactive”.
Take `NC(=S)NNC(N)=S`: the Potency entry was “inactive”.
On to `O=CCc1ccccc1`, for which the Potency entry was “inactive”.
Consider `NCCNc1cccc2ccccc12`, for which the Potency result was “inactive”.
As for `CCCCCCCCCCCCCC[N+](C)(C)Cc1ccccc1`, the Potency result is “inactive”.
For `NCCCCCCN`, the Potency result was “inactive”.
Turning to `CC1=CC(=O)CC(C)(C)C1`, the Potency entry is “inactive”.
As to `N[C@@H](Cc1cc(I)c(Oc2cc(I)c(O)c(I)c2)c(I)c1)C(=O)O`, the Potency entry is “inactive”.
To `CCNc1cccc(C)c1` belongs “inactive”; to `Cc1ccc([N+](=O)[O-])cc1N`, “inactive”.
As for `Cc1ncc[nH]1`, the Potency result is “inactive”.
For `[Na+]`, the Potency entry is “inactive”.
To `CCCCCCCC=O` belongs “inactive”.
The same measure for `Cc1cccc(O)c1`: “inactive”.
Turning to `CNC[C@H](O)[C@@H](O)[C@H](O)[C@H](O)CO`, the Potency result is “inactive”.
As for `CN(C)Cc1cc(CN(C)C)c(O)c(CN(C)C)c1`, the Potency result is “inactive”.
The same measure for `CCCCCCCCCCCCc1ccccc1`: “inactive”; for `Nc1ccc(S(=O)(=O)c2ccc(N)cc2)cc1`: “inactive”.
On to `Nc1ccn([C@H]2CC[C@@H](CO)O2)c(=O)n1`, for which the Potency result was “inactive”.
To `CCc1nc(N)nc(N)c1-c1ccc(Cl)cc1` belongs “inactive”; to `O=C(OCCOCCOC(=O)c1ccccc1)c1ccccc1`, “inactive”; to `COC(=O)/C=C\C(=O)OC`, “inactive”.
With `C=CC(=O)OCCC(=O)O`, the Potency result is “inactive”.
As to `CCCCCCCC(=O)OCC(COC(=O)CCCCCCC)OC(=O)CCCCCCC`, the Potency result is “inactive”.
For the compound `COc1ccc(C(=O)c2ccccc2)c(O)c1`, the Potency entry is “inactive”.
On to `C[Si]1(C)O[Si](C)(C)O[Si](C)(C)O[Si](C)(C)O1`, for which the Potency result was “inactive”.
On to `Cn1c([N+](=O)[O-])cnc1COC(N)=O`, for which the Potency entry is “inactive”.
The same measure for `C=CC(C)CCCC(C)(C)O` (centres undefined): “inactive”; for `Cc1cc(C(C)(C)C)c(O)c(C(C)(C)C)c1`: “inactive”; for `Nc1ccc(C(=O)O)cc1`: “inactive”.
In the case of `NCCS(=O)(=O)O`, the Potency result is “inactive”.
On to `CCCCNC(N)=O`, for which the Potency result was “inactive”.
To `ClC/C=C/CCl` belongs “inactive”.
In the case of `CCCCCCc1ccc(O)cc1O`, the Potency result was “inactive”.
Turning to `CC(C)CC(=O)CC(C)CC(C)C` (centres undefined), the Potency entry was “inactive”.
The same measure for `OCc1cccc(Oc2ccccc2)c1`: “inactive”; for `NC(=NCCCCCCN=C(N)/N=C(\N)Nc1ccc(Cl)cc1)/N=C(\N)Nc1ccc(Cl)cc1`: “inactive”.
